This note sets out measurements from PubChem BioAssay (NCATS).

Experiment [1] relates to CRL-7250. The experiment is described as follows: Cytotoxic Profiling of Annotated Libraries Using Quantitative High-Throughput Screening (AID 1296008). Further: nearly all actives have a fitted effect of over 60% in size. Further: potency means the concentration at half of the fitted maximal effect. On max response: on the % scale 0 is the no-effect control and ±100 the full control effect. The conditions noted are these: Five cell lines viability, CellTiter-Glo ATP luminescence, 48-72 h; max response: hits give low values. The method, boiled down: (§1)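 Compounds were pin-transferred onto cells and incubated 48 or 72 hr at 37 degree Celsius, 95% humidity. CellTiter-Glo was added, plates sat 10 min at room temperature, then ATP-coupled luminescence was imaged as the viability read-out.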
In general terms: Cellular ATP, detected with luciferase, serves as a proxy for viable cell number.

Experiment [2] has as its system HEK293. The description is as above. The conditions noted are these: Five cell lines viability, CellTiter-Glo ATP luminescence, 48-72 h; max response: hits give low values. In short, it runs like this: as §1
For experiment [3], the system named is KB-3-1. The description is as above. As to conditions: Five cell lines viability, CellTiter-Glo ATP luminescence, 48-72 h; max response: hits give low values. The method, boiled down: as §1
Experiment [4] relates to NIH3T3. The experiment is described as above. As to conditions: Five cell lines viability, CellTiter-Glo ATP luminescence, 48-72 h; max response: hits give low values. The method, boiled down:
as §1

Experiment [5] has as its system C33A. Nature of the experiment: Primary qHTS to identify gynecologic anti-cancer compounds using libraries of approved drugs and bioactive compounds (AID 1345084). Further: on the % scale 0 is the no-effect control and ±100 the full control effect; nearly all actives have a fitted effect of over 55% in size. The conditions noted are these: Gynecologic cancer cell panel viability, ATPlite luminescence, 48 h; series mostly up to 57.5 µM. The method, boiled down:
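ATP-based viability (ATPlite), 1,000 cells/well, 16 h pre-incubation, 48 h compound at 37 C, 5% CO2, 15 min RT before read.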
For orientation: In qHTS, concentration-response curves come from the screen itself.

In experiment [6] the test system is HaCat. The experiment is described as follows: Cytotoxic Profiling of Annotated Libraries Using Quantitative High-Throughput Screening (AID 1296008). Further: nearly all actives have a fitted effect of over 60% in size. Further: potency means the concentration at half of the fitted maximal effect. On max response: on the % scale 0 is the no-effect control and ±100 the full control effect. As to conditions: Five cell lines viability, CellTiter-Glo ATP luminescence, 48-72 h; max response: hits give low values. The method, boiled down:
as §1

The test system of experiment [7] is HACAT. Nature of the experiment: qHTS assay to identify novel small-molecules to repurpose for Merkel cell carcinoma treatment (AID 1296009). Further: nearly all actives have a fitted effect of over 60% in size. As to conditions: MCC and control cell lines, CellTiter-Glo viability, 72 h; at 44.8 µM (top of the series) unless noted. In short, it runs like this: (§2)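 Viability readout: ATP luminescence (CellTiter-Glo) after 72 hr drug exposure at 37 degree celsius. Dose-response format was 8 points for NPC and 11 points for MIPE; data normalized to in-plate controls.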

Experiment [8] has as its system HEK293T. The description is as above. The conditions noted are these: MCC and control cell lines, CellTiter-Glo viability, 72 h; series mostly up to 44.8 µM. The method, boiled down: as §2
Experiment [9] relates to NIH3T3. The description is as above. As to conditions: MCC and control cell lines, CellTiter-Glo viability, 72 h; at 44.8 µM (top of the series) unless noted. The method, boiled down:
as §2

SMILES strings stand for the structures. Several values for one entry are separate records, joined by “and”; a condition that tells them apart may be missing. Equal entries are not always repeated. Inconclusive results are not listed. Unmarked numbers belong to inactive results. Activity calls are given as the source filed them. The call rests on the fitted dose curve; in most records, active means well fitted curve in the direction sought with a large enough effect; inconclusive means small, poorly fitted or top-dose-only effect, or another doubt; inactive means no such curve, though single readings can be large; an effect the other way counts as inactive or inconclusive.

In the case of `Cc1c(-c2ccnn2C)cc(C(=O)NCc2ccc(S(C)(=O)=O)cn2)c(=O)n1-c1cccc(C(F)(F)F)c1`, the max response in experiment [1] is 0.591% and -4.37% and 3.84%; in experiment [2], -6.6% [middle of 4 runs]; in [3], 2.1% and 7.91%; in [4] it was 0.936% and -17.4% and -7.73%. The call in experiment [1] and in [3] was inactive. In addition, the Potency result in experiment [5] is “inactive”.

In the case of `CO/N=C(/C(=O)N[C@@H]1C(=O)N2C(C(=O)O)=C(CSC(=O)c3ccco3)CS[C@H]12)c1csc(N)n1`, the max response was -7.13% and 1.26% in [1]; 3.45% and -9.59% in [2]; 4.84% in experiment [6]; -14.5% in [3]; 0.301% and -3.25% in experiment [4]. Moreover, the outcome in experiment [6] and in experiment [7] was “inactive; activator” in each case. In addition, the molecule was called inactive in experiment [3]. Further, the Potency entry in [5] is “inactive”.

In the case of `CC(C)N(C[C@H]1O[C@@H](n2cnc3c(N)ncnc32)[C@H](O)[C@@H]1O)C1CC(CCc2nc3ccc(C(C)(C)C)cc3[nH]2)C1` (stereo partly drawn), the max response was -0.229% in [1]; 3.92% in experiment [6]; 5.25% in experiment [3]; -7.24% and -17.7% in experiment [4]. For the same molecule, the outcome in experiment [1], in experiment [6] and in experiment [7] was inactive. Further, the Potency in [2] was 7.41 µM (active). Besides, the Potency result in [5] was “inactive”.

Consider `CCC(C)C(=O)O[C@@H]1[C@@H](O)[C@@H](O[C@H]2O[C@H](CO)[C@@H](O)[C@H](O)[C@H]2O)O[C@H](CO)[C@H]1O` (stereo partly drawn), for which the molecule was called inactive in experiment [1], in experiment [2], in experiment [6], in [3] and in [4]. Further, the outcome in experiment [7] and in experiment [9] was “inactive [at 17.4 µM]” in each case. Also, the Potency result in experiment [8] and in experiment [5] was “inactive” in each case.

Regarding `O=C(Nc1cccnn1)N1CCC(=Cc2cccc(Oc3ccc(C(F)(F)F)cn3)c2)CC1`, the max response in experiment [1] was -4.32%; in experiment [6], -13.4%; in [4] it was -5.09% and -8.67%. For the same molecule, the Potency in [2] was 8.2 µM (active) and 13.2 µM (active). Besides, the outcome in [6] and in [7] was inactive.

For the molecule `N[C@H]1C[C@H]1c1ccc(-c2cccc(O)c2)cc1`, the max response in [1] is 0.175% and -10.6%; in experiment [2], -29.8% and -17.5%; in experiment [6], -1.19%; in [4] it was -6.35%. In addition, the outcome in experiment [6], in experiment [3], in [4], in experiment [7] and in [9] was inactive. Further, the Potency entry in experiment [5] was “inactive”.

Turning to `CCN[C@@H]1C[C@H](N)[C@@H](O[C@H]2OC(CN)=CC[C@H]2N)[C@H](O)[C@H]1O[C@H]1OC[C@](C)(O)[C@H](NC)[C@H]1O`, the max response was -13% in experiment [1]; -0.314% in experiment [2]; 9.12% in experiment [3]; -0.755% and 2.29% in [4]. Further, the molecule was classed as inactive in experiment [1], in experiment [6], in experiment [3] and in [7]. The Potency entry in experiment [5] is “inactive”.

In the case of `CCn1c2ccccc2c2cc(CNC)ccc21`, the max response in experiment [1] is -18% and 2.31%; in experiment [3], -23.4%; in [4] it was -5.49%. Further, the Potency in [2] is 18.4 µM (active). In addition, the call in experiment [6], in experiment [3], in experiment [4], in [7] and in [9] was inactive. Moreover, the Potency result in [5] is “inactive”.

In the case of `CCOC(=O)c1ccnc(CNCC(=O)N(CC)CCN(C)C)c1`, the max response was 3.74% in experiment [1] and 5.64% in [3]. Besides, the molecule was called inactive in [2], in experiment [6], in experiment [4], in experiment [7] and in experiment [9]. The Potency result in experiment [8] and in [5] was “inactive” each time.

Consider `CCCC(N[C@@H](C)C(=O)N1[C@H](C(=O)O)C[C@@H]2CCCC[C@@H]21)C(=O)OCC` (stereo partly drawn), for which the outcome in experiment [1], in experiment [2], in experiment [6], in experiment [3], in experiment [4] and in experiment [7] was inactive. The result in experiment [9] was inactive. Further, the Potency result in experiment [8] and in experiment [5] was “inactive” each time.

Regarding `CC(=O)N(O)CCCCCN1C(=O)CCC1=O`, the result in experiment [1], in experiment [2], in experiment [6], in experiment [4], in experiment [7] and in experiment [9] was inactive. The max response in experiment [3] is 2.57%. The Potency result in experiment [8] and in [5] was “inactive” each time.

Take `COc1cc(C(C)=O)ccc1O[C@@H]1O[C@H](CO[C@@H]2O[C@@H](C)[C@H](O)[C@@H](O)[C@H]2O)[C@@H](O)[C@H](O)[C@H]1O`: in experiment [1], the max response is -2.17%. Moreover, the call in [2], in experiment [6], in experiment [3] and in experiment [4] was inactive. Also, the outcome in experiment [7] and in [9] was “inactive [at 17.4 µM]” throughout. Further, the Potency result in [8] and in [5] was “inactive” in each case.

In the case of `CC1CCC2C(C)(C)CC(C)(CO)C2(O)C1C(=O)O` (stereo not drawn), the values for the max response in experiment [1] and in experiment [3] were 0.69% and 9.23%, respectively. Besides, the molecule was classed as inactive in experiment [2], in [6], in experiment [4], in experiment [7] and in experiment [9]. Besides, the Potency result in experiment [8] and in [5] was “inactive” in each case.

With `CN[C@@H]1[C@@H](O)[C@@H](O[C@@H]2[C@@H](O)[C@H](O[C@H]3O[C@H](CN)[C@@H](O)[C@H](O)[C@H]3O)[C@@H](N)C[C@H]2NC(=O)[C@@H](O)CN)OC[C@]1(C)O`, the max response is -2.08% in experiment [1] and -2.9% in [3]. In addition, the call in [2], in experiment [6], in [4], in [7] and in [9] was inactive. In addition, the Potency entry in [8] and in [5] was “inactive” each time.
